Hits are enriched below; roughly 27% of the tested compounds scored in any of these assays.
CYP2C19 activ: increases human CYP2C19 enzyme activity. P33261. 96,000 tested, under 10 active. recombinant CYP2C19, luciferin-H EGE luminescence; hits give high values; 0 = fully inhibited enzyme, 1 = untreated enzyme. activation factor at 5 µM;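 active means activation factor of at least 2 at 5 µM in the primary screen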;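 further: 0 = wells with 2.5 mM tranylcypromine and 1 = vehicle-only wells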
sEH activator: soluble epoxide hydrolase (human) activation; purified human sEH enzymatic activity, activator screen; activation, % at 2 µM; 91,000 tested, 0.04% active; AID 717; in the data active means activation above about 37%
CYP2C9 act: CYP2C9 (human) activation | 96,000 tested, 1.4% active | P11712 | activation factor at 5 µM | recombinant CYP2C9, luciferin-H conversion, luminescence; hits give high values; factor 1 = untreated enzyme, 0 = blocked;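 active means activation factor of 2 or more for CYP2C9 at a 5 µM dose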;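 further: 0 = sulfaphenazole-blocked wells and 1 = vehicle-only wells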
Target sequence (P11712 whole entry, looked up): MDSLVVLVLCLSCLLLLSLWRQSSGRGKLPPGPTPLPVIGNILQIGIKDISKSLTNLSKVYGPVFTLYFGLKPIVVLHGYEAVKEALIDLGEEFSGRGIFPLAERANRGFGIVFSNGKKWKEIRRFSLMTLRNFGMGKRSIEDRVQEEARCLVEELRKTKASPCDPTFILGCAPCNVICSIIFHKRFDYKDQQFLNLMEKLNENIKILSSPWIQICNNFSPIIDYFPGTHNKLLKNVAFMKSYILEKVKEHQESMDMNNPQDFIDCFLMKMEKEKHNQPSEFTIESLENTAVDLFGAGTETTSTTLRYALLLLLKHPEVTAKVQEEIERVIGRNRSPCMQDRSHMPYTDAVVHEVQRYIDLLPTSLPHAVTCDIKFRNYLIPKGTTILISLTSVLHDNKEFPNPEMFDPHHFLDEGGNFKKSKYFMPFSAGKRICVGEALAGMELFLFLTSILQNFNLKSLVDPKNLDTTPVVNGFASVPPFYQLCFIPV
CYP2C19 inhib: human CYP2C19 inhibition | P33261 | CYP2C19 Supersomes, luciferin-H EGE luminescence, 30 min | inhibition, % at 5 µM | 96,000 tested, 21% active | AID 778;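 active means CYP2C19 inhibition above a set limit at 5 µM in the primary screen, cut at about 50% in these data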;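 further: plate controls were negative control wells for no effect and 2.5 mM tranylcypromine positive control for full effect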
CYP2C9 inh: human CYP2C9 inhibition | CYP2C9 Supersomes, luciferin-H conversion, luminescence | inhibition, % at 5 µM | 96,000 tested, 20% active;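 active means blocking of liver enzyme CYP2C9 beyond about 50% at 5 µM, limit read from the data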
sEH inh: soluble epoxide hydrolase (human) inhibition | 91,000 tested, 0.34% active | recombinant human sEH enzymatic activity assay | inhibition, % at 2 µM; in the data active means inhibition above about 80%
* hit, by the source's call; nt = no result given.

SMILES	CYP2C19 activ	sEH activator	CYP2C9 act	CYP2C19 inhib	CYP2C9 inh	sEH inh
Cc1ccccc1N(CC(=O)NC1CCCC1)C(=O)CS(=O)CC(=O)Nc1ccc2c(c1)OCO2 (stereo not drawn)	0.8	-2	0.1	22	90*	2
Cc1ccc(CNC(=O)c2ccc(NS(=O)(=O)c3c(C)noc3C)cc2)cc1	1	-2	0.3	4	70*	4
CN(CC(=O)Nn1cnnc1)S(=O)(=O)c1cc(Cl)ccc1Cl	0.2	10	0.1	81*	87*	-6
C/C(=N\NS(=O)(=O)c1ccc(Cl)cc1)c1ccc(O)cc1	0.2	15	0.2	83*	78*	-17
Cc1nn(CCc2n[nH]c(=S)n2-c2cccc(Cl)c2)c(C)c1[N+](=O)[O-]	0.4	9	0.8	57*	22	-10
CCN(CC)C(=O)CSCc1cnn(-c2ccccc2)c1-n1cccc1	0.5	-6	0.6	50	39	5
COC(=O)CN(c1ccccc1C)S(C)(=O)=O	1	-4	1.1	3	-6	2
COc1ccc(OC)c(C2=NOC(C(=O)NCc3ccco3)C2)c1 (stereo not drawn)	0.8	-13	3.1*	18	-213	12
N#CCC(CNc1ncc(C(F)(F)F)cc1Cl)OC(=O)c1cccc([N+](=O)[O-])c1 (stereo not drawn)	0	-12	0.3	96*	68*	14
Oc1ccc(Br)cc1/C=N/N1CCN(Cc2ccccc2)CC1	1	6	1.1	2	-10	-8
CCCOc1ccc(C2C(C#N)=C(N)Oc3nc[nH]c(=O)c32)cc1OC (stereo not drawn)	1	-6	0.9	2	11	4
CCN(CC)CCNC1=CC(=O)OC12CCCCC2	nt	12	nt	nt	nt	-9
Cc1onc(-c2ccccc2)c1C(=O)NC(C)C	1	nt	0.9	2	8	nt
CCC(NC(=S)NCc1ccccc1)C(=O)O (stereo not drawn)	0.5	10	0.9	54*	12	-12
CC(C)(O)C#CC#CCN1CCOCC1	1.1	12	0.9	-6	10	-10
CCc1c(C)nc2ncnn2c1N1CCC(C(=O)NCc2cccc(OC)c2)CC1	0.9	-52	1	6	-2	53
O=C1OCCC1Sc1nnc(-c2ccc(Br)cc2)o1 (stereo not drawn)	0.4	-6	1	62*	5	9
CCc1nc2ccccc2n1CCC(=O)O	nt	-1	nt	nt	nt	7
O=C1Nc2ccccc2C1(c1ccccc1)c1ccccc1	0.3	0	0.3	72*	74*	3
CCOC(=O)C1=C(N)OC2=C(C(=O)CCC2)C1c1ccccc1OCC (stereo not drawn)	0.2	0	0.5	80*	49	-1
O=C(Oc1ccc(OC(=O)N2CCCCC2)cc1)c1ccccc1	0.7	-2	1.2	35	-25	7
COCC(C)n1c(C)cc(C(=O)CN2C(=O)NC3(CCCCC3C)C2=O)c1C (stereo not drawn)	1.2	8	1.7	-19	-69	-10
Cc1ccc(CS(=O)(=O)CCC(=O)NCCCN2CCCC2=O)cc1	1.1	18	1	-7	-5	-18
O=C(Nc1ccccc1)c1cccc(S(=O)(=O)N2CCCCC2)c1	0.4	-46	0.5	58*	48	46
O=C(Cc1ccc(Cl)cc1)NCC(=O)N1CCCC1	0.7	4	1.1	34	-6	-4
SMILES	CYP2C19 activ	sEH activator	CYP2C9 act	CYP2C19 inhib	CYP2C9 inh	sEH inh
CC1CCN(S(=O)(=O)c2ccc(NC(=O)Cn3nnc(-c4ccccc4)n3)cc2)CC1	0.6	-31	0.2	43	76*	29
CC1=CC(C)(C)N2C(=O)C3(N=C(N)NC(Nc4ccccc4)=N3)c3cc(C)cc1c32 (stereo not drawn)	1	3	0.9	5	8	-2
CC(CCc1ccccc1)NC(=O)c1ccc(C(=O)NC(C)CCc2ccccc2)cc1 (stereo not drawn)	0.9	-4	0.8	10	16	6
O=C(NCCC1=CCCCC1)C1CCN(S(=O)(=O)c2cccc3cccnc23)CC1	0.7	-44	1	32	-4	44
O=C(N/N=C\c1cn(-c2ccccc2)nc1-c1ccccc1)c1ccc2c(c1)OCO2	0.5	-7	0.4	54*	65*	5
O=S(=O)(NCc1ccco1)N1CCCCCC1	0.4	3	0.8	63*	16	2
Cc1cccc(C)c1OCC(O)Cn1nnc2ccccc21 (stereo not drawn)	0.4	4	0.8	59*	17	-1
COc1cc(C)nc(NCc2ccccc2)n1	0.4	1	0.6	61*	44	-3
Cc1ccc(SC(c2ccc(C)cc2)C(Cn2cncn2)C(=O)c2ccccc2)cc1 (stereo not drawn)	0.8	-7	0.6	18	37	9
Cc1cc(C)cc(NC(=O)Nc2ccc3c(c2)N(C)C(=O)CS3)c1	1	-63	0.9	1	10	63
CCC1(C)Cc2c(sc3nnn(CC(=O)Nc4cccc5ccccc45)c(=O)c23)CO1 (stereo not drawn)	0.9	-12	0.4	12	60*	14
CCC(C)(C)n1nnnc1C(c1cc2ccc(C)cc2[nH]c1=O)N(Cc1cccnc1)Cc1ccco1 (stereo not drawn)	0	1	0.1	99*	89*	-1
CSc1nsc(SC)c1NC(=O)OCCc1ccccn1	0	8	0.6	95*	35	-12
Cc1ccc(S(=O)(=O)/N=C(/Nc2nc(C)cc(C)n2)N2CCOCC2)cc1	1	10	1	-4	4	-9
O=S1(=O)CC(NCc2ccccc2)C(Nc2ccccc2)C1 (stereo not drawn)	0.1	-1	0.6	86*	37	3
N/C(COc1ccc(C(=O)O)cc1)=N\O	1.2	-11	1.1	-18	-15	10
CCOc1ccc2cc(C#N)c(SCC(=O)N3CCOCC3)nc2c1	0.9	2	1.2	6	-19	-4
Cc1cc(OCC(=O)N2CCOCC2)c(C(C)C)cc1Cl	0.2	1	0.9	80*	14	-4
COc1cc(CNCCc2ccc(F)cc2)ccc1OCc1ccc(Cl)nc1	0.5	24	0.7	45	26	-23
CC1=C(C(=O)Nc2ccccc2)C(c2ccco2)C(C#N)=C(SCC(=O)OC(C)C)N1 (stereo not drawn)	0.6	4	0.6	43	45	-2
O=C(NNC(=O)c1ccccc1O)c1ccc(Cl)cc1	1	2	0.7	-3	32	-1
C=CCn1c(-c2ccccc2)n[nH]c1=S	nt	-6	nt	nt	nt	11
CC1(C(=O)O)CCC(C(=O)NCCc2ccccc2)C1(C)C (stereo not drawn)	1	-8	1.1	-1	-10	8
O=P(OC1CCCCC1)(OC1CCCCC1)C(O)c1c(Cl)cccc1Cl (stereo not drawn)	0.8	-9	0.7	18	35	10
CN(C)Cc1c(O)ccc2c3c(c(=O)oc12)CCCCC3	1	18	1.2	0	-17	-18
C=CCNC1=C(Cl)C(=O)N(c2cccc(Cl)c2Cl)C1=O	0.1	12	0.5	90*	47	-13
COc1cccc(C(C(=O)NC(C)(C)C)N(C(=O)CCC(=O)Nc2cc(C)on2)C2CC2)c1OC (stereo not drawn)	1	-15	1	-5	1	16

Screening results (PubChem)
